Source: PubChem BioAssay (NCATS)
Values without a mark were called inactive. Activity calls are given as the source filed them. The call rests on the fitted dose curve.

Molecular target: Tumor susceptibility gene 101 protein (Homo sapiens) (UniProt Q99816)
Test: qHTS Validation Assay for Iinhibitors of HIV-1 Budding by Blocking the Interaction of PTAP/TSG101 (AID 485342); further: 0% is about no effect
Settings: TSG101-PTAP binding, fluorescence polarization, 4-point titration; series mostly up to 115 µM; fluorescence change: at the top concentration
From the text: NIH Molecular Libraries Probe Production Network [MLPCN]
NIH Chemical Genomics Center [NCGC]
PI Name: Dr. Eric Freed, NCI
Stages of the HIV-1 replication cycle, specifically virus assembly and release, provide underexploited targets for the development of novel antiviral inhibitors. The late stages of HIV-1 replication are mediated by the Gag precursor protein, Pr55Gag. Expression of Pr55Gag is both necessary and sufficient for the production of virus-like particles from Gag-expressing cells. The Gag protein hijacks key host proteins involved in endocytic machinery of the host cell to promote endosomal processing and viral budding. The budding process requires a direct interaction between a […] (PTAP) motif in the p6 domain of Gag and the cellular endosomal sorting protein known as Tsg101. In this way, the Gag PTAP motif promotes the host cells to recruit viral particles to the plasma membrane where the new viral particles are released, effectively turning the host cells into viral factories. A fluorescence anisotropy assay has been developed to quantitatively measure the PTAP-Tsg101 interaction which can be used to screen for inhibitors of this interaction.
NCGC Assay Protocol Summary:
Two uL of the Tsg101 binding domain in buffer (10 mM HEPES pH 7.5; 0.15 M NaCl, 0.01% Tween 20; 3 mM EDTA;0.1 mM TCEP) was dispensed into Greiner black MB 1536-well plates (final concentration 10 uM). Then, 23 nL of compounds or DMSO were delivered to each well using a pin tool. Finally, 2 uL of a FITC-labeled peptide containing the PTAP motif (1) in the same buffer was dispensed (50 nM final concentration) and the binding was allowed to proceed for 20 min. at r.t. Fluorescent polarization was determined using FITC excitation and polarized emission filters on a Perkin Elmer Viewlux.
Keywords: Tsg101, PTAP, Gag, HIV, fluorescent polarization, MLSMR, MLPCN, NIH Roadmap, qHTS, NCGC

Chain of Tumor susceptibility gene 101 protein (Homo sapiens) (Q99816 whole entry, looked up): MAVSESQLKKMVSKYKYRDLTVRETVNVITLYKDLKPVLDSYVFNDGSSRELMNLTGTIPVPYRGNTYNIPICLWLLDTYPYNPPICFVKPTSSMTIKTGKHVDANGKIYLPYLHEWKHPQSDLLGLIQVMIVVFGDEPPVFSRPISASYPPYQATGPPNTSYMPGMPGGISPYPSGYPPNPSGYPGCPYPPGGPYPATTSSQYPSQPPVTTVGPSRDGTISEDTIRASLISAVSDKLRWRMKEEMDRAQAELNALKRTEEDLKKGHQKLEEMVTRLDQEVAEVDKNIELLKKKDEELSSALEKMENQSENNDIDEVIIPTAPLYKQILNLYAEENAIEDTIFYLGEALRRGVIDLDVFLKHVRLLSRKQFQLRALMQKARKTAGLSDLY

How did the “fluorescence change” value turn out when `CCN1CCC[C@H]1CNC(=O)c1cc(S(N)(=O)=O)ccc1OC` was run?
The value was 3.31%.

For `O=C(O)CCc1nc(-c2ccccc2)c(-c2ccccc2)o1`, which “fluorescence change” value is on record?
Its value is 5.57%.

How did the “fluorescence change” value turn out when `O=C1NC(=O)C(c2ccccc2)(c2ccccc2)N1` was run?
The value was 1.95%.

How did the “fluorescence change” value turn out when `Clc1ccc(C(c2ccc(Cl)cc2)n2cc[n+](CC(OCc3ccc(Cl)cc3Cl)c3ccc(Cl)cc3Cl)c2)cc1` (stereo unspecified) was run?
Its value is -16.7%.

With `C[N+](C)(C)CCCCCC[N+](C)(C)C` as the compound, how does the outcome read?
Its outcome is “inactive”.

How did the “fluorescence change” value turn out when `COc1ccccc1N1CCN(CCCNc2cc(=O)n(C)c(=O)n2C)CC1` was run?
The value was -2.82%.

How did the “fluorescence change” value turn out when `CC(C)NCC(O)COc1cccc2[nH]ccc12` (stereo unspecified) was run?
The value was 3.75%.

`CCN(CC)C(=O)c1ccc(O)c(OC)c1` was tested. Which “fluorescence change” value did it give?
Its value is 4.04%.

With `O=c1c(-c2ccc(O)cc2)coc2cc(O)ccc12` as the compound, how does the “fluorescence change” value read?
Its value is 0.134%.

Which “fluorescence change” value does the source give for `CCCNC(=O)NS(=O)(=O)c1ccc(Cl)cc1` here?
Its value is 0.271%.

For `O=C1NCC2(CCN(CCc3ccccc3)CC2)O1`, which “fluorescence change” value is on record?
The value was 4.35%.

How did the “fluorescence change” value turn out when `COc1cccc(-c2cc(=O)c3ccccc3o2)c1N` was run?
The value was -1.41%.

With `O=C(NCCN1CCOCC1)c1ccc(Cl)cc1` as the compound, how does the “fluorescence change” value read?
Its value is -6.03%.

For `O=c1cc(-c2ccc(O)cc2)oc2cc(O)cc(O)c12`, which “fluorescence change” value is on record?
The value was 4.53%.

How did the “fluorescence change” value turn out when `CC(=O)N[C@@H](CS)C(=O)O` was run?
The value was -3.99%.

Which “fluorescence change” value does the source give for `CC1(C)CCC2=C(O1)c1ccccc1C(=O)C2=O` here?
Its value is 2.51%.

For `C[N+](C)(C)CC(=O)O`, which “fluorescence change” value is on record?
The value was 4.38%.

How did the “fluorescence change” value turn out when `NCCS` was run?
Its value is 2.14%.

With `Clc1ccc(Cn2c(CN3CCCC3)nc3ccccc32)cc1` as the compound, how does the “fluorescence change” value read?
Its value is 1.21%.

For `COc1ccc(Cc2nccc3cc(OC)c(OC)cc23)cc1OC`, which “fluorescence change” value is on record?
The value was -1.07%.

For `CC1=C(/C=C/C(C)=C/C=C/C(C)=C/C(=O)Nc2ccc(O)cc2)C(C)(C)CCC1`, which “fluorescence change” value is on record?
The value was 2.49%.

Which “fluorescence change” value does the source give for `CCCCC1C(=O)N(c2ccccc2)N(c2ccccc2)C1=O` here?
Its value is -2.63%.

With `CC/C(=C(\c1ccccc1)c1ccc(OCCN(C)C)cc1)c1ccccc1` as the compound, how does the “fluorescence change” value read?
Its value is -10.9%.

Which “fluorescence change” value does the source give for `CC(C)OC(=O)C(C)(C)Oc1ccc(C(=O)c2ccc(Cl)cc2)cc1` here?
The value was -0.396%.

Which “fluorescence change” value does the source give for `CC(C)(C)c1ccc(C(O)CCCN2CCC(C(O)(c3ccccc3)c3ccccc3)CC2)cc1` (stereo unspecified) here?
The value was -7.07%.

`CCn1cc(C(=O)O)c(=O)c2ccc(C)nc21` was tested. Which “fluorescence change” value did it give?
Its value is 4.46%.

With `CC(=O)c1ccc(S(=O)(=O)NC(=O)NC2CCCCC2)cc1` as the compound, how does the “fluorescence change” value read?
The value was -1.91%.

With `Cc1cccc(C)c1OCC(C)N` (stereo unspecified) as the compound, how does the “fluorescence change” value read?
The value was 0.811%.

How did the “fluorescence change” value turn out when `COC(=O)[C@@H]1[C@H]2C[C@H]3c4[nH]c5ccccc5c4CCN3C[C@@H]2CC[C@@H]1O` was run?
The value was 3.94%.

`CN(C)CCC(c1ccccc1)c1ccccn1` (stereo unspecified) was tested. Which “fluorescence change” value did it give?
The value was 3.3%.

For `CCCCCN(C)CCC(O)(P(=O)(O)O)P(=O)(O)O`, which “fluorescence change” value is on record?
The value was 2.22%.

`NC(N)=Nc1nc(CSCC/C(N)=N/S(N)(=O)=O)cs1` was tested. Which “fluorescence change” value did it give?
Its value is 1.77%.

How did the “fluorescence change” value turn out when `CC(=O)O[C@]1(C(C)=O)CC[C@H]2[C@@H]3C=C(Cl)C4=CC(=O)[C@@H]5C[C@@H]5[C@]4(C)[C@H]3CC[C@@]21C` was run?
Its value is 0.363%.

`CCN(CC)CCNC(=O)c1ccc(N)cc1` was tested. Which “fluorescence change” value did it give?
The value was -2.65%.

`CCN(CC)CCOC(=O)c1ccc(N)cc1` was tested. Which “fluorescence change” value did it give?
Its value is 5.08%.

`CC(=O)CCCCn1c(=O)c2c(ncn2C)n(C)c1=O` was tested. Which “fluorescence change” value did it give?
Its value is 0.635%.
